The record followed here is PubChem BioAssay (NCI).

Each structure is given as a SMILES string. This is part of a sample that, as a whole, favours compounds with a hit. Of some 83,000 tested, about 20% had one in any assay.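 A percent growth of 40 corresponds to 60% growth inhibition; 0 means no net growth; -100 means all cells died. Active threshold: below 10.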 Values without a mark were called inactive. Activity calls are given as the source filed them.

Common to all, as to test: NCI-60 one-dose screen, 48 h (100 = growth as untreated, 0 = no growth, -100 = all killed)
The subject of assay [1] is SK-MEL-2 melanoma. Conditions: 10 µM unless noted.
Assay [2] deals with EKVX NSCLC. Particulars: 10 µM unless noted.
Assay [3] relates to SN12C renal. Conditions: 10 µM unless noted.
Assay [4] concerns UO-31 renal. Particulars: 10 µM unless noted.
Assay [5] has as its system ACHN renal. Particulars: 10 µM unless noted.
In assay [6] the test system is CAKI-1 renal. Conditions: 10 µM.
For assay [7], the system named is A498 renal. Particulars: 10 µM unless noted.
Assay [8] relates to CCRF-CEM leukemia. Particulars: 10 µM unless noted.
In assay [9] the test system is MOLT-4 leukemia. Particulars: 10 µM unless noted.
Assay [10] relates to SR leukemia. Particulars: 10 µM unless noted.
For assay [11], the system named is RPMI-8226 leukemia. Particulars: 10 µM unless noted.
The subject of assay [12] is OVCAR-8 ovarian. Particulars: 10 µM unless noted.
The subject of assay [13] is OVCAR-5 ovarian. Particulars: 10 µM unless noted.
Assay [14] concerns OVCAR-4 ovarian. Particulars: 10 µM unless noted.
Assay [15] relates to SK-OV-3 ovarian. Particulars: 10 µM unless noted.
Assay [16] has as its system IGROV1 ovarian. Particulars: 10 µM unless noted.
The test system of assay [17] is OVCAR-3 ovarian. Particulars: 10 µM unless noted.
Assay [18] deals with HS 578T breast. Particulars: 10 µM unless noted.
Assay [19] deals with NCI/ADR-RES ovarian. Particulars: 10 µM unless noted.

Consider `COc1cc(-c2nc(SCC(=O)Nc3ccc(C(C)=O)cc3)[nH]c(=O)c2C#N)cc(OC)c1OC`, for which the growth in [1] is 35.9%; in [2], 33.8%; in assay [3] it was 29.5%; in [4], 49.3%; in assay [5], 41.6%; in [6] it was 61.5%. Also, the growth in assay [7] is 18.5%; in [8], -11.9% (active); in assay [9], 3.84% (active); in assay [10] it was 7.62% (active); in assay [11], 7.47% (active); in assay [12], 23.2%. For the same compound, the growth is 51.9% in assay [13]; 61.5% in assay [14]; 34.6% in assay [15]; 38.4% in assay [16]; 0.381% (active) in assay [17]; 10.6% in [18]. Further, in [19], the growth was 75.7%.
Consider `Cc1cn(-c2cc(C(=O)Nc3cccc(-n4ccc5c(NC(=O)c6ccccc6)nccc54)c3)cc(C(F)(F)F)c2)cn1`, for which the growth was 11.2% in [1]; 45.6% in assay [2]; 21.7% in assay [3]; 15.5% in assay [4]; 27.6% in [5]; 2.7% (active) in assay [6]. The growth in assay [7] was 16.1%; in assay [8], -21.7% (active); in [9], 12.4%; in [10], -24.9% (active); in [11], -51.7% (active); in assay [12], 4.81% (active). Further, the growth in [13] is 35.6%; in assay [14] it was 75.7%; in assay [15], 13.1%; in assay [16], 7.51% (active); in [17] it was -67.7% (active); in [19], 4.71% (active).
`CN1C(=O)C2(NN=C(c3cccc4ccccc34)S2)c2ccccc21` (configuration not stated): the growth in assay [1] is 37.1%; in assay [2] it was 24%; in assay [3] it was 31.5%; in assay [4], 18.5%; in [5], 30.5%; in [6], 25.7%. In addition, the growth is 47% in [7]; 9.4% (active) in [8]; 2.9% (active) in assay [9]; 28.5% in assay [10]; 18.2% in assay [11]; 26.2% in assay [12]. For the same compound, the growth was 50.2% in [13]; 20% in [14]; 26.5% in assay [15]; 39.4% in assay [16]; 40.2% in assay [17]; 51.1% in assay [18]. Also, the growth in assay [19] is 29%.
With `O=C(Nc1ccc(-n2cc(-c3ccncc3)c(-c3ccc(O)c(Cl)c3)n2)cc1)c1ccc(Cl)c(Cl)c1`, the growth was 20.2% in [1]; 47.7% in assay [2]; 58.3% in assay [3]; 23% in assay [4]; 20.6% in assay [5]; 18.6% in assay [6]. Further, the growth in assay [7] was 79.6%; in assay [8] it was 16.5%; in [9] it was 32.3%; in assay [10], 18.6%; in assay [11] it was -27.7% (active); in assay [12], 25.7%. Besides, the growth was 71.2% in assay [13]; 78.9% in [14]; 66.6% in assay [15]; 61.5% in [16]; 25.7% in [17]; 24.9% in [19].
With `O=C(NCCNc1nccc(-c2c(-c3cccc(O)c3)nc3sccn23)n1)c1ccc(N2CCOCC2)c(C(F)(F)F)c1`, the growth was 66.7% in assay [1]; 74% in assay [2]; 76% in [3]; 61.3% in assay [4]; 60.8% in [5]; 66.9% in [6]. The growth in assay [7] is 47.8%; in assay [8], 56.9%; in [9], 57%; in assay [10], 76.1%; in assay [11], 58.8%; in assay [12], 72.8%. Further, the growth in [13] was 91.2%; in assay [14], 105%; in assay [15], 66.4%; in assay [16], 54.3%; in assay [17] it was 89.1%; in assay [19], 95.4%.
Take `O=[N+]([O-])c1cccc(C(c2ccccc2)c2ccccc2)c1`: the growth was 97.8% in assay [1]; 79.1% in assay [2]; 98% in assay [3]; 75.7% in [4]; 85.9% in [5]; 56.8% in assay [6]. Also, the growth in assay [7] is 91%; in assay [8] it was 87.2%; in [9], 83.3%; in [10], 78.3%; in assay [11] it was 82.9%; in assay [12], 98%. In addition, the growth in assay [13] was 85.6%; in [14] it was 98.2%; in assay [15], 95.6%; in assay [16], 84.5%; in assay [17], 98.3%; in assay [19], 95.8%.
For the compound `O=C(Nc1cccc(-n2ccc3c(NC(=O)c4ccccc4)nccc32)c1)c1cc(N2CCOCC2)cc(C(F)(F)F)c1`, the growth is -4.8% (active) in assay [1]; 36.8% in [2]; 18.8% in [3]; 9.78% (active) in assay [4]; 6% (active) in [5]; 23.5% in assay [6]. For the same compound, the growth in assay [7] was 6.2% (active); in [8], 13.5%; in assay [9], 0.605% (active); in [10] it was -14.2% (active); in assay [11] it was -42.4% (active); in assay [12], 2.86% (active). Besides, the growth in [13] was 19.3%; in assay [14] it was 83.1%; in assay [15], 5% (active); in assay [16] it was 4.25% (active); in assay [17] it was -34.8% (active); in assay [19], 7.24% (active).
With `COc1cc(CN(c2ccc(Cl)cc2)C2OC(=O)c3ccccc32)cc(OC)c1OC` (configuration not stated), the growth in assay [1] was 41.6%; in [2], 59.9%; in assay [3], 61.3%; in [4], 72.4%; in assay [5] it was 85.7%; in assay [6] it was 69.1%. The growth is 40% in assay [7]; 65.7% in assay [8]; 35.4% in assay [9]; 32.1% in assay [10]; 70.9% in assay [11]; 74.8% in assay [12]. Further, the growth is 63.5% in assay [13]; 74.7% in [14]; 62.7% in assay [15]; 63.9% in assay [16]; 48.8% in [17]; 59.6% in [18]. Further, the growth in assay [19] was 55.9%.
